According to the supplement of paper PMC10849652:
Of roughly 7,900 targets only a part is listed; those with a hit were picked by preference. About 0.6% of all pairs of compound and target were hits.

What was measured:
Experiment in all cases: log2 fold change, soluble protein after heating vs DMSO (PISA); higher = thermal stabilisation; K562 cells, 10 uM, 30 min; active = over 0.2 and 3.5 SD of the protein, either way, in both replicates (recomputed)
saracatinib = compound: CN1CCN(CCOc2cc(OC3CCOCC3)c3c(Nc4c(Cl)ccc5c4OCO5)ncnc3c2)CC1 [saracatinib]
Outline: (§1)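 K562 cells (2×10^6 cells/mL) were treated with 10 μM compound for 30 min, and aliquots were heated for 3 min over 48°C-58°C. Pooled aliquots were extracted in PBS with 0.5% NP-40 at 4°C, and the supernatant after 21,000xg for 90 min was measured by TMTpro 16plex LC-MS/MS with channel sums equalised. Reported thermal stability, relative to control samples and from duplicates, is a log2 fold change.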

sotrastaurin = compound: CN1CCN(c2nc(C3=C(c4c[nH]c5ccccc45)C(=O)NC3=O)c3ccccc3n2)CC1 [sotrastaurin]
Outline: as §1

alvocidib = compound: CN1CC[C@H](c2c(O)cc(O)c3c(=O)cc(-c4ccccc4Cl)oc23)[C@H](O)C1 [alvocidib]
Outline: as §1

Tubastatin A = compound: CN1CCc2c(c3ccccc3n2Cc2ccc(C(=O)NO)cc2)C1 [Tubastatin A]
Outline: as §1

[1] = compound: CNC(=O)C1=CC=CC=C1NC2=NC(=NC=C2Cl)NC3=C(C=C(C=C3)N4CCOCC4)OC
Outline: as §1

defactinib = compound: CNC(=O)c1ccc(Nc2ncc(C(F)(F)F)c(NCc3nccnc3N(C)S(C)(=O)=O)n2)cc1 [defactinib]
Outline: as §1

rucaparib = compound: CNCc1ccc(-c2[nH]c3cc(F)cc4c3c2CCNC4=O)cc1 [rucaparib]
Outline: as §1

[2] = compound: CNc1nc(-c2ccc3c(N)n[nH]c3c2)cc(N2C[C@@H](C(=O)NC3CCCCC3)CC[C@H]2C)n1
Outline: as §1

encorafenib = compound: COC(=O)N[C@@H](C)CNc1nccc(-c2cn(C(C)C)nc2-c2cc(Cl)cc(NS(C)(=O)=O)c2F)n1 [encorafenib]
Outline: as §1

[3] = compound: COC(=O)[C@H](CCSC)NC(=O)C1=C(C=C(C=C1)NC[C@H](CS)N)C2=CC=CC=C2
Outline: as §1

[4] = compound: COC1=CC=C(C=C1)CN2C=CC3=C2C=C(C=C3)C(=O)NO
Outline: as §1

filanesib = compound: CON(C)C(=O)N1N=C(c2cc(F)ccc2F)S[C@@]1(CCCN)c1ccccc1 [filanesib]
Outline: as §1

zotarolimus = compound: CO[C@H]1C[C@@H]2CC[C@@H](C)[C@@](O)(O2)C(=O)C(=O)N2CCCC[C@H]2C(=O)O[C@H]([C@H](C)C[C@@H]2CC[C@H](n3cnnn3)[C@H](OC)C2)CC(=O)[C@H](C)/C=C(\C)[C@@H](O)[C@@H](OC)C(=O)[C@H](C)C[C@H](C)/C=C/C=C/C=C/1C [zotarolimus]
Outline: as §1

idasanutlin = compound: COc1cc(C(=O)O)ccc1NC(=O)[C@@H]1N[C@@H](CC(C)(C)C)[C@](C#N)(c2ccc(Cl)cc2F)[C@H]1c1cccc(Cl)c1F [idasanutlin]
Outline: as §1

alisertib = compound: COc1cc(Nc2ncc3c(n2)-c2ccc(Cl)cc2C(c2c(F)cccc2OC)=NC3)ccc1C(=O)O [alisertib]
Outline: as §1

[5] = compound: COc1cc2nc(-c3cc(F)ccc3O)nc(N[C@@H]3CNC[C@H]3C(C)(C)O)c2cc1OC
Outline: as §1

gefitinib = compound: COc1cc2ncnc(Nc3ccc(F)c(Cl)c3)c2cc1OCCCN1CCOCC1 [gefitinib]
Outline: as §1

[6] = compound: COc1cccc2cc(-c3nc([C@H]4CC[C@H](C(=O)O)CC4)n4ncnc(N)c34)[nH]c12
Outline: as §1

lapatinib = compound: CS(=O)(=O)CCNCc1ccc(-c2ccc3ncnc(Nc4ccc(OCc5cccc(F)c5)c(Cl)c4)c3c2)o1 [lapatinib]
Outline: as §1

pictilisib = compound: CS(=O)(=O)N1CCN(Cc2cc3nc(-c4cccc5[nH]ncc45)nc(N4CCOCC4)c3s2)CC1 [pictilisib]
Outline: as §1

Measured: log2 fold change

DOHH (UniProt Q9BU89)
Sequence of UniProt Q9BU89 (Q9BU89 whole entry, looked up): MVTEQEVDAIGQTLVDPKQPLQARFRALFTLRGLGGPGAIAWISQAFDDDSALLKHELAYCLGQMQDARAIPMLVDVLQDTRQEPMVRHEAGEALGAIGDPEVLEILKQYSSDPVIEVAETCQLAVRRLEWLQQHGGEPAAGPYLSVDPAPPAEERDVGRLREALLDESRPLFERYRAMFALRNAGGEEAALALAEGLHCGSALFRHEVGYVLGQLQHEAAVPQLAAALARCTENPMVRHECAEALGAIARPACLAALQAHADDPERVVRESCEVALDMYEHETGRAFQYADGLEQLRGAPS
inactive: saracatinib -0.035 | sotrastaurin 0.196 | alvocidib 0.147 | Tubastatin A -0.121 | [1] -0.076 | defactinib -0.152 | rucaparib -0.002 | [2] -0.064 | encorafenib -0.074 | [3] 0.037 | [4] -0.4 | filanesib -0.151 | zotarolimus 0.022 | idasanutlin -0.038 | alisertib -0.062 | [5] -0.041 | gefitinib 0.201 | [6] 0.084 | lapatinib -0.006 | pictilisib -0.171

DYRK1A isoform 2 (UniProt Q13627)
active: [1] -0.264
inactive: saracatinib -0.046 | sotrastaurin 0.022 | alvocidib -0.135 | Tubastatin A 0.058 | defactinib 0.03 | rucaparib 0.036 | [2] 0.029 | encorafenib 0.014 | [3] -0.021 | [4] -0.061 | filanesib 0.01 | zotarolimus 0.023 | idasanutlin 0 | alisertib -0.03 | [5] 0.004 | gefitinib 0.007 | [6] 0.036 | lapatinib -0.034 | pictilisib 0.017

FAM177A1 isoform 2 (UniProt Q8N128)
Sequence of UniProt Q8N128 (Q8N128 whole entry, looked up): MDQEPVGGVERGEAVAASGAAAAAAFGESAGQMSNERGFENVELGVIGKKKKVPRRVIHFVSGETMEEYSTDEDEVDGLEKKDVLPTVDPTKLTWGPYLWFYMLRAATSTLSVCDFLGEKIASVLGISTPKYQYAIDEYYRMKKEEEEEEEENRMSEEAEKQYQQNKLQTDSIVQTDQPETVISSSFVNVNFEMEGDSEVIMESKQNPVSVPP
inactive: saracatinib 0.092 | sotrastaurin -0.021 | alvocidib -0.011 | Tubastatin A 0.045 | [1] -0.094 | defactinib -0.054 | rucaparib 0.001 | [2] -0.042 | encorafenib -0.029 | [3] -0.065 | [4] -0.072 | filanesib -0.145 | zotarolimus -0.041 | idasanutlin -0.02 | alisertib 0.013 | gefitinib 0.031 | [6] -0.029 | lapatinib -0.018 | pictilisib 0
active: [5] -0.291

DHCR7 (UniProt Q9UBM7)
Sequence of UniProt Q9UBM7 (Q9UBM7 whole entry, looked up): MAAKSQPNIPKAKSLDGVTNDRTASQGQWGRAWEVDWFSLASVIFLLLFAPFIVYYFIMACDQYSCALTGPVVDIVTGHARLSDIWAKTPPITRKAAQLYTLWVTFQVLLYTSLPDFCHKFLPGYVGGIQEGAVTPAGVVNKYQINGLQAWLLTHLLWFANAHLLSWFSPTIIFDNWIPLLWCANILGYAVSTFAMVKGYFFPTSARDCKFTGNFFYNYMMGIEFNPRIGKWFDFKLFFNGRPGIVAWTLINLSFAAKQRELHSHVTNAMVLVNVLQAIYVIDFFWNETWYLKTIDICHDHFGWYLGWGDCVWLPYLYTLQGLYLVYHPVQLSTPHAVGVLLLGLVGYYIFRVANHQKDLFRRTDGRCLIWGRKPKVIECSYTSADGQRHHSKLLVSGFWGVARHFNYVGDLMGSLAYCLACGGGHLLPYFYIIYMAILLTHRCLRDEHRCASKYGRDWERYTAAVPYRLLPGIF
inactive: saracatinib 0.412 | sotrastaurin -0.033 | alvocidib -0.042 | Tubastatin A 0.087 | [1] -0.181 | defactinib -0.01 | rucaparib 0.143 | [2] 0.087 | encorafenib 0.084 | [3] -0.048 | [4] -0.182 | filanesib -0.025 | zotarolimus -0.088 | idasanutlin -0.278 | alisertib 0.01 | [5] 0.101 | gefitinib 0.088 | [6] -0.167 | lapatinib -0.009 | pictilisib -0.115

DCUN1D1 (UniProt Q96GG9)
Sequence of UniProt Q96GG9 (Q96GG9 whole entry, looked up): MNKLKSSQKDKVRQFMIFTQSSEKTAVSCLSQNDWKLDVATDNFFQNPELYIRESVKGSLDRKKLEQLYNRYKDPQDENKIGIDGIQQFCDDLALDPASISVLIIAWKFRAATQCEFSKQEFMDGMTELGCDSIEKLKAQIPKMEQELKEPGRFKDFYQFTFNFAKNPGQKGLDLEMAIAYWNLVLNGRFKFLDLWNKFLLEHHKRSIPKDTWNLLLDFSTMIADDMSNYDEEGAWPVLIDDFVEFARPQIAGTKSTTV
inactive: saracatinib 0.032 | sotrastaurin -0.001 | alvocidib -0.067 | Tubastatin A -0.009 | [1] 0.007 | defactinib -0.033 | rucaparib -0.026 | [2] -0.02 | encorafenib 0.014 | [3] -0.011 | [4] 0.065 | filanesib -0.003 | zotarolimus 0.015 | idasanutlin -0.062 | alisertib 0.008 | [5] -0.021 | gefitinib 0.004 | [6] 0.031 | lapatinib 0.019 | pictilisib 0.015

DBT (UniProt P11182)
Sequence of UniProt P11182 (P11182 whole entry, looked up): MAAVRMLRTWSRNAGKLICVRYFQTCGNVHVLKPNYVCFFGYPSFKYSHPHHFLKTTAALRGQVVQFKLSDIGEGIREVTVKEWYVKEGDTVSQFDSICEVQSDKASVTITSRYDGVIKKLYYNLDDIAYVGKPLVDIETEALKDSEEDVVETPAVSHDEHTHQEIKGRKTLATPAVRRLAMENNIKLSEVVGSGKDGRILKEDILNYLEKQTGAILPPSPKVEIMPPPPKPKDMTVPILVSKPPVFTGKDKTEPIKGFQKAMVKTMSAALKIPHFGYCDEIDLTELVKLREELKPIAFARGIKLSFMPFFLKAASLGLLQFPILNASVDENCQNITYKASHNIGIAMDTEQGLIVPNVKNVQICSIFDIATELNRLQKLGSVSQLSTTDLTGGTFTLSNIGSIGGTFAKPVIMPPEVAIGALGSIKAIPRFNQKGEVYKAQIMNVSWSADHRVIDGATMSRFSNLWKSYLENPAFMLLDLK
inactive: saracatinib -0.012 | sotrastaurin 0.025 | alvocidib 0.009 | Tubastatin A -0.072 | [1] 0.048 | defactinib 0.071 | rucaparib 0.089 | [2] -0.03 | encorafenib 0.046 | [3] -0.013 | [4] 0.009 | filanesib 0.012 | zotarolimus 0.007 | idasanutlin 0.015 | alisertib 0.003 | [5] -0.006 | gefitinib -0.021 | [6] 0.039 | lapatinib 0.004 | pictilisib 0.052

EXOC2 (UniProt Q96KP1)
inactive: saracatinib -0.058 | sotrastaurin -0.214 | alvocidib -0.01 | Tubastatin A 0.044 | [1] 0.064 | defactinib -0.096 | rucaparib 0.136 | [2] -0.004 | encorafenib 0.126 | [3] -0.085 | [4] 0.015 | filanesib -0.009 | zotarolimus 0.021 | idasanutlin -0.02 | alisertib -0.011 | [5] 0.096 | gefitinib 0.107 | [6] -0.106 | lapatinib -0.037 | pictilisib 0.059

DHCR24 (UniProt Q15392)
Sequence of UniProt Q15392 (Q15392 whole entry, looked up): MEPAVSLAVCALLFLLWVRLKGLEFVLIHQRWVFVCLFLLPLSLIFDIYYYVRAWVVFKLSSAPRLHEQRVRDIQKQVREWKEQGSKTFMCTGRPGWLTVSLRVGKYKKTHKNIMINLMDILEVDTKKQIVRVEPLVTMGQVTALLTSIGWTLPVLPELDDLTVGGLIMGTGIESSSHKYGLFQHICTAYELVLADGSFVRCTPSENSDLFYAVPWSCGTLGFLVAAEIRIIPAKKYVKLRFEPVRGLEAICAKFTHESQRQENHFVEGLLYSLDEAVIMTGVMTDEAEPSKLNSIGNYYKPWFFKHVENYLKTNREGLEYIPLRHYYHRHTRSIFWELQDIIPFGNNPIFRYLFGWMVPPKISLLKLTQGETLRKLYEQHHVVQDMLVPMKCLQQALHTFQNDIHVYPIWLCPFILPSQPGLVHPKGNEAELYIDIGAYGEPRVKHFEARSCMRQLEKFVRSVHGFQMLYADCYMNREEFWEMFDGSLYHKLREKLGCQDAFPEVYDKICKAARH
active: gefitinib 1.05
inactive: saracatinib 0.761 | sotrastaurin 0.567 | alvocidib 0.002 | Tubastatin A 0.338 | [1] -0.094 | defactinib -0.017 | rucaparib 0.561 | [2] 0.117 | encorafenib 0.001 | [3] 0.01 | [4] 0.061 | filanesib -0.074 | zotarolimus 0.013 | idasanutlin -0.087 | alisertib -0.123 | [5] 0.047 | [6] -0.038 | lapatinib 0.711 | pictilisib 0.055

DDX4 (UniProt Q9NQI0)
Sequence of UniProt Q9NQI0 (Q9NQI0 whole entry, looked up): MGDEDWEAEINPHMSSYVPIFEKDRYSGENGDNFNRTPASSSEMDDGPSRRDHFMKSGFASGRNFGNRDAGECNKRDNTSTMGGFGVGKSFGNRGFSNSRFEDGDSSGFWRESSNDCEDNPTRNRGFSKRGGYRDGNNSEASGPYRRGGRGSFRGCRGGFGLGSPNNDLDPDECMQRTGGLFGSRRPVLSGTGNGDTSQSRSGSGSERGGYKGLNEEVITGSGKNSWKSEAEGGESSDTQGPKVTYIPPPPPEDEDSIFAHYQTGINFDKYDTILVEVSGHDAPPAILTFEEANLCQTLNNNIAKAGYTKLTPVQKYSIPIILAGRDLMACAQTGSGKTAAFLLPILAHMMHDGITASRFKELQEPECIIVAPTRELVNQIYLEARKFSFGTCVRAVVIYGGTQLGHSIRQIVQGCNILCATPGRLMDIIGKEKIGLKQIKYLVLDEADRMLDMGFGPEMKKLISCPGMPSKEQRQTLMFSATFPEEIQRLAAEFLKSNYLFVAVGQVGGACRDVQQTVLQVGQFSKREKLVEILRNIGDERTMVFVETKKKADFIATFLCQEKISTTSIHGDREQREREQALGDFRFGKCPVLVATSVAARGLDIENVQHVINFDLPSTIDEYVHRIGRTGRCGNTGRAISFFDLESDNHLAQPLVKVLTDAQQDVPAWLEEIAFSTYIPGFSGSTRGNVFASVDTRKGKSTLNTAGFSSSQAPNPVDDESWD
inactive: saracatinib -0.342 | sotrastaurin 0.209 | alvocidib 0.206 | Tubastatin A 0.102 | [1] -0.097 | defactinib 0.11 | rucaparib 0.543 | [2] -0.095 | encorafenib 0.121 | [3] 0.067 | [4] -0.474 | filanesib 0.186 | zotarolimus 0.004 | idasanutlin 0.42 | alisertib 0.172 | [5] 0.368 | gefitinib 0.048 | [6] -0.715 | lapatinib -0.399 | pictilisib 0.17

DNM2 (UniProt P50570)
Sequence of UniProt P50570 (P50570 whole entry, looked up): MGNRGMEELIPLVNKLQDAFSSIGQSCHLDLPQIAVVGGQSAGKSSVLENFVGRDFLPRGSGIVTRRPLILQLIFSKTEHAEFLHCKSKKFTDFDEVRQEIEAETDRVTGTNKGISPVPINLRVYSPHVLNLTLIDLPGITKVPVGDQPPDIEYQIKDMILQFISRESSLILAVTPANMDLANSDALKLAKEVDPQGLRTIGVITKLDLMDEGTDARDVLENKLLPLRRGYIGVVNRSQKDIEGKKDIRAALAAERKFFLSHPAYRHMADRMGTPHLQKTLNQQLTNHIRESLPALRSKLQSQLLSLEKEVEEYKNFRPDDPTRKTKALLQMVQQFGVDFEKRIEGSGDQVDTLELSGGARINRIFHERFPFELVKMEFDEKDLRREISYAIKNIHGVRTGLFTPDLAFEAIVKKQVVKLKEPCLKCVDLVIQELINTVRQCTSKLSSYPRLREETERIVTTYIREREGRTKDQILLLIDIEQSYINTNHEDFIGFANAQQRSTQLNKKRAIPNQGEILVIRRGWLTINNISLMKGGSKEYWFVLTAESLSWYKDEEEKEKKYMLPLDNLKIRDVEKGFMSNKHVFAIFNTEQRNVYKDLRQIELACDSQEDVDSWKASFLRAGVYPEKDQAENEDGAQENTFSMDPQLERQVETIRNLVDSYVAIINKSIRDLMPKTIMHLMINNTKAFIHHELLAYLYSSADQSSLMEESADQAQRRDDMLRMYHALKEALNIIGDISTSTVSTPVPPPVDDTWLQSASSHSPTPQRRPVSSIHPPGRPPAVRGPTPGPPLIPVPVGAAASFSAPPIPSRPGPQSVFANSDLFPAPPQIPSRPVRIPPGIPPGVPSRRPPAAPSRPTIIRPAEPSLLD
inactive: saracatinib -0.028 | sotrastaurin 0.043 | alvocidib -0.074 | Tubastatin A 0 | [1] -0.027 | defactinib -0.02 | rucaparib 0.035 | [2] 0.029 | encorafenib 0.009 | [3] -0.03 | [4] -0.022 | filanesib -0.107 | zotarolimus 0.016 | idasanutlin -0.078 | alisertib -0.073 | [5] 0.099 | gefitinib 0.002 | [6] 0.023 | lapatinib -0.026 | pictilisib 0.021

CUEDC2 (UniProt Q9H467)
inactive: saracatinib -0.003 | sotrastaurin -0.045 | alvocidib -0.089 | Tubastatin A 0.197 | [1] -0.036 | defactinib -0.067 | rucaparib -0.033 | encorafenib 0.071 | [3] 0.016 | [4] 0.233 | filanesib 0.018 | zotarolimus 0 | idasanutlin 0.005 | alisertib -0.035 | [5] -0.018 | gefitinib 0.168 | [6] 0.023 | lapatinib -0.035 | pictilisib 0.014
active: [2] -0.338

EIF4E isoform 2 (UniProt P06730)
inactive: saracatinib 0.04 | sotrastaurin 0.189 | alvocidib -0.027 | Tubastatin A -0.085 | [1] 0 | defactinib -0.012 | rucaparib 0.008 | [2] 0.133 | encorafenib -0.023 | [3] -0.072 | [4] -0.002 | filanesib -0.038 | idasanutlin -0.085 | alisertib -0.083 | [5] 0.039 | gefitinib 0.112 | lapatinib 0.039
active: zotarolimus 0.346 | [6] 0.354 | pictilisib 0.373

FAM160B1 (UniProt Q5W0V3)
Sequence of UniProt Q5W0V3 (Q5W0V3 whole entry, looked up): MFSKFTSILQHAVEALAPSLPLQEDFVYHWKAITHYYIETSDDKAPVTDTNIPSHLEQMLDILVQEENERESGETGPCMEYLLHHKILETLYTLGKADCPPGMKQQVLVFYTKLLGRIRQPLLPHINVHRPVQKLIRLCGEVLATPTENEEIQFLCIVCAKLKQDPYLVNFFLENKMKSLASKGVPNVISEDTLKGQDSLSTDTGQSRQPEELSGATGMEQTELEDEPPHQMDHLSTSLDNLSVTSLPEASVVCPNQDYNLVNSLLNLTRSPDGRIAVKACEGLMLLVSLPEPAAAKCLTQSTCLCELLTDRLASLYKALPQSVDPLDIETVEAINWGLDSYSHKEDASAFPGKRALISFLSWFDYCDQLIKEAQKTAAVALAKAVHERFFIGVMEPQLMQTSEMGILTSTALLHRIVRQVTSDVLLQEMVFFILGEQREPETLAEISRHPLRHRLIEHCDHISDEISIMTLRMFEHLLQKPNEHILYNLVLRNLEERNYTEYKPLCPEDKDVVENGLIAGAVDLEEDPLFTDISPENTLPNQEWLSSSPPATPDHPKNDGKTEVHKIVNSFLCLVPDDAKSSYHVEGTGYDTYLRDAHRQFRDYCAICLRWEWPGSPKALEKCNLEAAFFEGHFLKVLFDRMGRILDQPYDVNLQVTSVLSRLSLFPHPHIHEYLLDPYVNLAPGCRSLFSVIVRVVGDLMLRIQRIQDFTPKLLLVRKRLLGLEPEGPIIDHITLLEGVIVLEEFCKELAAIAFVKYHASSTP
inactive: saracatinib -0.003 | sotrastaurin -0.071 | alvocidib -0.138 | Tubastatin A 0 | [1] -0.011 | defactinib -0.01 | rucaparib -0.036 | [2] -0.007 | encorafenib -0.015 | [3] 0.072 | [4] 0.026 | filanesib -0.145 | zotarolimus 0.004 | idasanutlin -0.053 | alisertib -0.096 | [5] -0.092 | gefitinib 0.047 | [6] -0.027 | lapatinib 0.009 | pictilisib -0.009

DNAH11 (UniProt Q96DT5)
inactive: saracatinib 0.301 | sotrastaurin 0.317 | alvocidib 0.517 | Tubastatin A -0.083 | [1] -0.043 | defactinib -0.11 | rucaparib 0.162 | [2] 0.061 | encorafenib 0.152 | [3] 0.049 | [4] 0 | filanesib 0.047 | zotarolimus 0.04 | idasanutlin 0.03 | alisertib -0.025 | [5] -0.137 | gefitinib -0.002 | [6] -0.203 | lapatinib 0.216 | pictilisib 0.552

ERLIN1 (UniProt O75477)
Sequence of UniProt O75477 (O75477 whole entry, looked up): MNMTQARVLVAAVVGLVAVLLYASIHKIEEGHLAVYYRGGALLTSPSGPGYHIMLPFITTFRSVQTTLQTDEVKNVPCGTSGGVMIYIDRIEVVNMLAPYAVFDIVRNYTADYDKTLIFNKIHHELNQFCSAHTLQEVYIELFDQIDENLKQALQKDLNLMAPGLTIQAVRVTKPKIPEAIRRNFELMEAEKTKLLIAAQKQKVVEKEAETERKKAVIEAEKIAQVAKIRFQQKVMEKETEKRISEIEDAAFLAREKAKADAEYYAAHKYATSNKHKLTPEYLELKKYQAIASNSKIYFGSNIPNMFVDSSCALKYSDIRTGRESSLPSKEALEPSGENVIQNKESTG
inactive: saracatinib 0 | sotrastaurin -0.072 | alvocidib 0.023 | Tubastatin A 0.029 | [1] -0.06 | defactinib 0.028 | rucaparib 0.072 | [2] -0.004 | encorafenib 0.105 | [3] -0.024 | [4] -0.013 | filanesib 0.031 | zotarolimus 0.037 | idasanutlin 0.128 | alisertib -0.092 | [5] -0.075 | gefitinib -0.051 | [6] -0.14 | lapatinib 0.006 | pictilisib -0.107

ERLIN2 (UniProt O94905)
inactive: saracatinib -0.044 | sotrastaurin -0.097 | alvocidib 0.034 | Tubastatin A 0 | [1] -0.137 | defactinib 0.026 | rucaparib 0.033 | [2] -0.005 | encorafenib 0.092 | [3] 0.004 | [4] -0.006 | filanesib 0.039 | zotarolimus 0.034 | idasanutlin 0.09 | alisertib -0.085 | [5] -0.143 | gefitinib -0.058 | [6] -0.076 | lapatinib -0.019 | pictilisib -0.09
